Reference: PubChem BioAssay AID1159580 (chemical genetic matrix, 2015)
“And” between values parts separate entries of the source, which are not always exact repeats. Equal values may be shown once. Out of some 5,500 compounds screened, about 2,000 (36%) were called active. Roughly 18% stayed inconclusive and do not appear here. Rule as the data show it: active = normalized growth mostly below about 0.91 (no sharp cut-off); inconclusive = no clear call, values can overlap the other calls; inactive = mostly above about 0.92. The list shows a part of the results.

Assay: chemical genetic growth profiling, strain panel (AID 1159580);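 also: tested at 20 µM; growth read once vehicle control cultures reached saturation at 30 °C; 1 = growth at the plate median or of vehicle wells; lower values mean less growth of the strain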
Settings: S. cerevisiae deletion strains, growth OD

Measured: normalized growth

C[C@]12CCC(=O)C=C1CCC1C2[C@@H](O)C[C@@]2(C)C1CC[C@]2(O)C(=O)CO (stereo partly drawn)
inactive: locus YAL013W, strain DEP1, stronger effect = lower value 1.02 | locus YAL021C, strain ccr4, stronger effect = lower value 0.984 | locus YAL026C, strain drs2, stronger effect = lower value 0.994 | locus YAL030W, strain snc1, stronger effect = lower value 1.01 | locus YBL061C, strain skt5, stronger effect = lower value 0.987 | locus YBR009C, strain hhf1, stronger effect = lower value 1 | locus YBR021W, strain FUR4, stronger effect = lower value 1.01 | locus YBR023C, strain chs3, stronger effect = lower value 0.979 | locus YBR171W, strain sec66, stronger effect = lower value 0.975 | locus YBR229C, strain ROT2, stronger effect = lower value 1.02 | locus YBR231C, strain swc5, stronger effect = lower value 1 | locus YBR279W, strain paf1, stronger effect = lower value 0.98 | locus YCL011C, strain gbp2, stronger effect = lower value 0.979 | locus YCL016C, strain dcc1, stronger effect = lower value 0.971 | locus YCL029C, strain bik1, stronger effect = lower value 0.995 | locus YCL069W, strain vba3, stronger effect = lower value 1 | locus YCR088W, strain abp1, stronger effect = lower value 0.993 | locus YDL005C, strain med2, stronger effect = lower value 0.99 | locus YDL035C, strain GPR1, stronger effect = lower value 1.02 | locus YDL040C, strain nat1, stronger effect = lower value 1.01 | locus YDL074C, strain BRE1, stronger effect = lower value 1.02 | locus YDL101C, strain DUN1, stronger effect = lower value 1.02 | locus YDL185W, strain tfp1, stronger effect = lower value 1 | locus YDL192W, strain arf1, stronger effect = lower value 0.99 | locus YDR001C, strain nth1, stronger effect = lower value 1 | locus YDR069C, strain doa4, stronger effect = lower value 0.993 | locus YDR101C, strain arx1, stronger effect = lower value 0.974 | locus YDR137W, strain rgp1, stronger effect = lower value 1.01 | locus YDR159W, strain sac3, stronger effect = lower value 0.948 | locus YDR162C, strain NBP2, stronger effect = lower value 1.02 | locus YDR195W, strain ref2 0.974 | locus YDR297W, strain sur2, stronger effect = lower value 1 | locus YDR318W, strain mcm21, stronger effect = lower value 1 | locus YDR334W, strain swr1, stronger effect = lower value 0.981 | locus YDR335W, strain msn5, stronger effect = lower value 0.987 | locus YDR388W, stronger effect = lower value 0.991 | locus YDR392W, strain spt3, stronger effect = lower value 0.899 | locus YDR502C, strain sam2, stronger effect = lower value 1.01 | locus YEL003W, strain gim4, stronger effect = lower value 1.01 | locus YEL037C, strain rad23, stronger effect = lower value 1 | locus YEL061C, strain CIN8 (second series), stronger effect = lower value 0.991 | locus YEL061C, strain CIN8, stronger effect = lower value 1.01 | locus YER015W, strain faa2, stronger effect = lower value 0.996 | locus YER016W, strain bim1, stronger effect = lower value 0.99 | locus YER110C, stronger effect = lower value 0.989 | locus YER111C, strain swi4, stronger effect = lower value 0.981 | locus YER155C, strain BEM2 (second series), stronger effect = lower value 1.01 | locus YER155C, strain BEM2, stronger effect = lower value 1.01 | locus YER167W, strain BCK2, stronger effect = lower value 1.01 | locus YFR010W, strain ubp6, stronger effect = lower value 1.01 | locus YGL078C, strain dbp3, stronger effect = lower value 0.984 | locus YGL086W, strain mad1, stronger effect = lower value 0.988 | locus YGL167C, strain pmr1, stronger effect = lower value 0.987 | locus YGL173C, strain kem1, stronger effect = lower value 0.975 | locus YGL227W, strain vid30, stronger effect = lower value 0.981 | locus YGL240W, strain doc1, stronger effect = lower value 0.971 | locus YGL248W, strain PDE1, stronger effect = lower value 1.02 | locus YGL253W, strain hxk2, stronger effect = lower value 0.99 | locus YGR078C, strain PAC10, stronger effect = lower value 1.03 | locus YGR135W, strain pre9, stronger effect = lower value 1.01 | locus YGR229C, strain SMI1, stronger effect = lower value 1.02 | locus YGR252W, strain gcn5, stronger effect = lower value 1.02 | locus YHR013C, strain ard1, stronger effect = lower value 0.969 | locus YHR027C, strain rpn1, stronger effect = lower value 1.01 | locus YHR030C, strain SLT2, stronger effect = lower value 1.01 and 0.975 | locus YHR079C, strain IRE1 (second series), stronger effect = lower value 0.997 | locus YHR079C, strain IRE1, stronger effect = lower value 0.99 | locus YHR094C, strain hxt1, stronger effect = lower value 0.988 | locus YHR129C, strain ARP1, stronger effect = lower value 1.02 | locus YHR142W, strain chs7, stronger effect = lower value 0.999 | locus YHR200W, strain rpn10, stronger effect = lower value 1.01 | locus YIL066C, strain RNR3, stronger effect = lower value 1.02 | locus YIL073C, strain SPO22, stronger effect = lower value 1.02 | locus YIL125W, strain kgd1, stronger effect = lower value 0.997 | locus YIR030C, strain dcg1, stronger effect = lower value 0.994 | locus YJL092W, strain hpr5, stronger effect = lower value 0.995 | locus YJL095W, strain BCK1 (second series), stronger effect = lower value 1 | locus YJL095W, strain BCK1, stronger effect = lower value 1.04 and 0.981 | locus YJL115W, strain asf1, stronger effect = lower value 0.992 | locus YJL129C, strain trk1, stronger effect = lower value 0.97 | locus YJL134W, strain LCB3, stronger effect = lower value 1.01 | locus YJL154C, strain vps35, stronger effect = lower value 0.991 | locus YJL164C, strain tpk1, stronger effect = lower value 1 | locus YJL166W, strain qcr8, stronger effect = lower value 1.02 | locus YJL168C, strain set2, stronger effect = lower value 0.999 | locus YJL187C, strain SWE1 (second series), stronger effect = lower value 1.02 | locus YJR043C, strain POL32, stronger effect = lower value 1.03 | locus YJR066W, strain TOR1, stronger effect = lower value 0.922
